# Inconclusive results are not listed. Active and inactive are the calls of the source. Unless noted, the call rests on the fitted dose curve.
# Tests used:
# [1] = target: Lysosomal acid glucosylceramidase (Homo sapiens) (UniProt P04062); experiment: Glucocerebrosidase-p2 (AID 348; in the data active means potency below about 10 µM; further: potency means the concentration at half of the fitted maximal effect); details: purified GBA, blue fluorogenic substrate, 40 min
# How it was run: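 Normal human glucocerebrosidase (0.2 nM) with blue fluorogenic substrate (80 uM final) in citrate/phosphate pH 5.9 with 10mM sodium taurocholate, 0.01% tween-20; 40 min RT, NaOH/glycine stop; fluorescence Ex 365/Em 440; AC50 from a titration from 0.6 nM upwards.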
# [2] = AP1 Signaling Pathway (AID 357; active means well fitted curve in either direction with a large enough effect, not every such curve was filed as active;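 further: ME-180 reporter cells stimulated with EGF at its EC50 level; on the % scale 0 is the no-effect control and ±100 the full control effect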); details: ME-180 AP-1-bla reporter, EGF-induced, beta-lactamase ratio, 5 h; at 7.69 µM (top of the series) unless noted
# How it was run: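 Cells are seeded overnight, exposed to compound titrations and an EC50 level of EGF for 5 hours at 37 °C, then loaded with CCF4 dye for 2.5 hours. Beta-lactamase activity under the AP-1 element is read as a blue/green ratio.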
# [3] = target: Cytochrome P450 1A2 (Homo sapiens) (UniProt P05177); experiment: p450-cyp1a2 (AID 410); details: recombinant CYP1A2, luciferin-ME demethylation, luminescence; series mostly up to 57 µM; further: potency means the concentration at half of the fitted maximal effect;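 on activity change, negative = inhibition: -100% = full effect of reference inhibitor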
# Sequence of Cytochrome P450 1A2 (Homo sapiens) (P05177 whole entry, looked up): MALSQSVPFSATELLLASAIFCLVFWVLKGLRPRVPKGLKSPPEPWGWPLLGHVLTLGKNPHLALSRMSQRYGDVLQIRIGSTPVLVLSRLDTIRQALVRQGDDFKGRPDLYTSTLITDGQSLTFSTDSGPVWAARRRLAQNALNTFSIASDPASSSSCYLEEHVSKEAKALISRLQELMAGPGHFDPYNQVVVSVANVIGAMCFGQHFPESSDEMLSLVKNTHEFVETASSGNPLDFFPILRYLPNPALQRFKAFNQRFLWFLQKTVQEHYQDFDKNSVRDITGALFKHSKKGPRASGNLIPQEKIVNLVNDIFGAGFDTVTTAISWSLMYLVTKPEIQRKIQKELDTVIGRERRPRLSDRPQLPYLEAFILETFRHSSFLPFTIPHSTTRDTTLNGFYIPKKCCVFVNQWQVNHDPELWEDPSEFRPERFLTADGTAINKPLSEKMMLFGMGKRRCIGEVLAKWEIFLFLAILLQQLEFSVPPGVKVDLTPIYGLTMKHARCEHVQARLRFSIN
# How it was run: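 Read-out is luminescence from luciferin produced by CYP1A2 demethylation of Luciferin-ME (100uM, at Km). Detection reagent stopped the 60 min NADPH-dependent reaction; signals were normalized to 57 uM furafylline.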
# [4] = Stat Signaling Pathway (AID 446; active means well fitted curve in either direction with a large enough effect, not every such curve was filed as active;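 further: ME-180 cervical cancer cells given 40 pM IL-6 alongside compound; SIE-controlled beta-lactamase reporter measured as 460/530 nm FRET emission ratio; on the % scale 0 is the no-effect control and ±100 the full control effect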); details: ME-180 SIE beta-lactamase reporter, IL-6 stimulated, 5 h; at 7.69 µM (top of the series) unless noted
# How it was run: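 Emission at 460 and 530 nm (excitation 405 nm) reports SIE-controlled beta-lactamase in ME-180 cells. Cells received compound with 40 pM IL-6 for 5 hrs at 37 C; data scaled between 300 pM IL-6 and 125 nM JAK-inhibitor controls.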
# [5] = target: Glucocorticoid receptor (Homo sapiens) (UniProt P04150); experiment: GR-EFC Redistribution (AID 451); details: CHO-K1 GR-EFC translocation, beta-gal luminescence, 2 h; further: potency means the concentration at half of the fitted maximal effect
# Sequence of Glucocorticoid receptor (Homo sapiens) (P04150 whole entry, looked up, the tested form may be a part): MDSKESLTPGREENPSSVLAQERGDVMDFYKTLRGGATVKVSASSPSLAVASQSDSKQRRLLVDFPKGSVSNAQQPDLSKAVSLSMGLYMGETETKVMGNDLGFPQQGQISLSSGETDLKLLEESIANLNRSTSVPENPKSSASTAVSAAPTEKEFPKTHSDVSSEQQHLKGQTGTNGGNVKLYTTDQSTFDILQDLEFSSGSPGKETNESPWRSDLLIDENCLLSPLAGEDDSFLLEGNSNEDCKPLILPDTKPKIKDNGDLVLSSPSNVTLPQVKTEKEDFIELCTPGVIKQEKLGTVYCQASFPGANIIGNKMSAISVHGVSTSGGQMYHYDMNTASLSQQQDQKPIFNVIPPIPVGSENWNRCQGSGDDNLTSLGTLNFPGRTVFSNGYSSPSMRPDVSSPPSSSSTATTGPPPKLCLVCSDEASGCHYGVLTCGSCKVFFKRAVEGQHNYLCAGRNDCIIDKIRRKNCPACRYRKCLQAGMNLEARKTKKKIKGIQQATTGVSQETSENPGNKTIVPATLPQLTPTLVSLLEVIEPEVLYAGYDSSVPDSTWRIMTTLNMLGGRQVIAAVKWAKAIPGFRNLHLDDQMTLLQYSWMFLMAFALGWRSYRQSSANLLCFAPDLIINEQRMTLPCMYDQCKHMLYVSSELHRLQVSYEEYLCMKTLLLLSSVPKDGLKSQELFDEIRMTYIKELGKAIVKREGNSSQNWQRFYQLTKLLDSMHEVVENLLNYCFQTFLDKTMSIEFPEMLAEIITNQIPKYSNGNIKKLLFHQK
# How it was run: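 CHO-K1 cells expressing nuclear EA and GR-ED fragments of b-gal; compounds titrated up to 46 uM final, 2 h at 37 C. GR nuclear translocation read as complemented b-gal luminescence after 1 h RT detection.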
# [6] = target: Mitogen-activated protein kinase 10 (Mus musculus) (UniProt Q61831); experiment: JNK3 AlphaScreen Assay (AID 530; active means well fitted curve in either direction with a large enough effect, not every such curve was filed as active;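 further: kinase came from lysate of stimulated human HepG2 cells; signal reports phosphorylation of biotinylated GST-cJun 1-79 at Ser73 with 10 µM ATP; on the % scale 0 is the no-effect control and ±100 the full control effect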); details: JNK3 lysate, c-Jun phosphorylation; series mostly up to 57.1 µM
# How it was run: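 HepG2 lysate (IL-1b/TNFa pre-activated) + biotin-GST-cJun 1-79 + anti-pSer73 cJun; cpd titration, 15 min RT; ATP 10 uM start; Tris pH 7.6, MgCl2, DTT, vanadate; beads in EDTA buffer; AlphaScreen.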
# [7] = target: 3',5'-cyclic-AMP phosphodiesterase 4B (Homo sapiens) (UniProt Q07343); experiment: qHTS Assay for Inhibitors of PDE-IV (AID 607; active means well fitted activation curve with a large enough effect in the main read-out, with a control signal flat, not every such curve was filed as active; further: % of control where 0% means no effect); details: HEK293 ACTOne CNG channel cells, membrane potential fluorescence; series mostly up to 22.9 µM
# Sequence of 3',5'-cyclic-AMP phosphodiesterase 4B (Homo sapiens) (Q07343 whole entry, looked up): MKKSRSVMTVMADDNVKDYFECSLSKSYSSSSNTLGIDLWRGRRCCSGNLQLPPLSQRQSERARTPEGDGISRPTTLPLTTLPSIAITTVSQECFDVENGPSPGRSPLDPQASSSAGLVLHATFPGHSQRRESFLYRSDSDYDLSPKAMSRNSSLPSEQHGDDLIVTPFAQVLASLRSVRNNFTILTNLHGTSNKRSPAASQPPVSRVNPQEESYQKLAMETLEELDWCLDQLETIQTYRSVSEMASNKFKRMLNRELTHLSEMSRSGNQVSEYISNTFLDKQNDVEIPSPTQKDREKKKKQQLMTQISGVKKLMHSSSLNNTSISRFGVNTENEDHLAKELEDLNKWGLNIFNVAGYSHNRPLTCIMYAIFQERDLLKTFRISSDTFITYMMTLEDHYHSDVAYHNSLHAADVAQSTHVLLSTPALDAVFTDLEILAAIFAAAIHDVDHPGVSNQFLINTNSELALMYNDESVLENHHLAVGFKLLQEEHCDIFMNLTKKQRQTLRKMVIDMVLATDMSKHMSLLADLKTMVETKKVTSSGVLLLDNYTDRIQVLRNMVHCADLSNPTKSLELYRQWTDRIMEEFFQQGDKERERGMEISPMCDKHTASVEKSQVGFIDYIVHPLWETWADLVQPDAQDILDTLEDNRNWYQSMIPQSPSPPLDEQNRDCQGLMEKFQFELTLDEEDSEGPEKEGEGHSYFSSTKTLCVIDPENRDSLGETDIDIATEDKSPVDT
# How it was run: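 The readout is membrane depolarisation from a cAMP-sensing CNG channel, detected with a potential dye at ex 535/em 590. Cells were HEK293-derived (endogenous PDE-IV) at 1000 cells/well, titrated up to 22.9 uM final.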
# [8] = target: Cytochrome P450 2C9 (Homo sapiens) (UniProt P11712); experiment: qHTS Assay for Inhibitors and Substrates of Cytochrome P450 2C9 (AID 883; active means well fitted curve in the direction sought with a large enough effect; an effect the other way counts as inactive or inconclusive; further: potency means the concentration at half of the fitted maximal effect; nearly all actives have a fitted effect of over 60% in size); details: recombinant CYP2C9, luciferin-H luminescence, 60 min; series mostly up to 57.1 µM
# Sequence of Cytochrome P450 2C9 (Homo sapiens) (P11712 whole entry, looked up): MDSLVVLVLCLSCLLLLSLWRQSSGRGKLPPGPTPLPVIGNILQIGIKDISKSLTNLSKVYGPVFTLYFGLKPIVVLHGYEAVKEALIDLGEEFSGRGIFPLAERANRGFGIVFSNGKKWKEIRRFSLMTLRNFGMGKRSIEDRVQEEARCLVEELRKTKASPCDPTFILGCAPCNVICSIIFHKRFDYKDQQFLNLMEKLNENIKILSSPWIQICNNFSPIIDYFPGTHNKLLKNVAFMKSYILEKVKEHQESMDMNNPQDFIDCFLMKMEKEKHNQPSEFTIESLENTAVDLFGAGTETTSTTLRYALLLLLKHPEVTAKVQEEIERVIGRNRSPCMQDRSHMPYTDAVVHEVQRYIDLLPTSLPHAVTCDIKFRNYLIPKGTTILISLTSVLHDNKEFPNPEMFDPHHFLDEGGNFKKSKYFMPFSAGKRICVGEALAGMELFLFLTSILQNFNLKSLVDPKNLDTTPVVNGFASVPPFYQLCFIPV
# How it was run: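 10nM CYP2C9 + 100uM Luciferin-H (=KM), 25mM KPO4; cpd 10 min 37C; NADPH regen, 60 min 37C; stop/detect with P450 Glo-Buffer 20 min; luminescence. Norm. to 57uM sulphaphenazole as full inhibition.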
# [9] = target: Cytochrome P450 3A4 (Homo sapiens) (UniProt P08684); experiment: qHTS Assay for Inhibitors and Substrates of Cytochrome P450 3A4 (AID 884; active means well fitted curve in the direction sought with a large enough effect; an effect the other way counts as inactive or inconclusive; further: potency means the concentration at half of the fitted maximal effect; nearly all actives have a fitted effect of over 50% in size); details: recombinant CYP3A4, Luciferin-PPXE luminescence; series mostly up to 57.1 µM
# Sequence of Cytochrome P450 3A4 (Homo sapiens) (P08684 whole entry, looked up): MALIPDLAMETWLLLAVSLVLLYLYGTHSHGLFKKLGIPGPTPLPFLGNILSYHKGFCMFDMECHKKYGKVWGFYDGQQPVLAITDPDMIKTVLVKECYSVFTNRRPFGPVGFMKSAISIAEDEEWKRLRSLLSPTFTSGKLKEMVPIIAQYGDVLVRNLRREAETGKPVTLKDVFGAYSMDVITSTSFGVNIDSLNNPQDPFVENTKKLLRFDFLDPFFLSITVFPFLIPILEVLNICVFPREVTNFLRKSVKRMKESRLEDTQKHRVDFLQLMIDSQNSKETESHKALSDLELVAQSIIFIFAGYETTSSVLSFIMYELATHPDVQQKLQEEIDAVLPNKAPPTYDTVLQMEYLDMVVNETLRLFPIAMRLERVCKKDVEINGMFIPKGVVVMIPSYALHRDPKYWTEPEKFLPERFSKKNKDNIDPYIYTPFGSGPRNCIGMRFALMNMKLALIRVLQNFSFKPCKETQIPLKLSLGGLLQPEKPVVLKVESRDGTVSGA
# How it was run: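 Luminescent readout of luciferin produced by CYP3A4 (20 nM) dealkylation of Luciferin-PPXE, 25 uM (its KM). NADPH-driven reaction ran 60 min at RT after 10 min compound preincubation; data scaled to 57 uM ketoconazole as 100% inhibition.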
# [10] = target: Cytochrome P450 3A4 (Homo sapiens) (UniProt P08684); experiment: qHTS Assay for Activators of Cytochrome P450 3A4 (AID 885; active means well fitted curve in the direction sought with a large enough effect; an effect the other way counts as inactive or inconclusive; further: nearly all actives have a fitted effect of over 65% in size); details: recombinant CYP3A4, Luciferin-PPXE luminescence, 60 min; series mostly up to 57.1 µM
# How it was run: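 Activators are scored by enhanced luminescence from CYP3A4 conversion of luciferin-PPXE (25uM, equal to KM) to luciferin, after 60 min at RT with an NADPH-regenerating system.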
# [11] = target: Cytochrome P450 2D6 (Homo sapiens) (UniProt P10635); experiment: qHTS Assay for Inhibitors and Substrates of Cytochrome P450 2D6 (AID 891; active means well fitted curve in the direction sought with a large enough effect; an effect the other way counts as inactive or inconclusive; further: potency means the concentration at half of the fitted maximal effect; nearly all actives have a fitted effect of over 60% in size); details: recombinant CYP2D6, luciferin-ME EGE luminescence; series mostly up to 57.1 µM
# Sequence of Cytochrome P450 2D6 (Homo sapiens) (P10635 whole entry, looked up): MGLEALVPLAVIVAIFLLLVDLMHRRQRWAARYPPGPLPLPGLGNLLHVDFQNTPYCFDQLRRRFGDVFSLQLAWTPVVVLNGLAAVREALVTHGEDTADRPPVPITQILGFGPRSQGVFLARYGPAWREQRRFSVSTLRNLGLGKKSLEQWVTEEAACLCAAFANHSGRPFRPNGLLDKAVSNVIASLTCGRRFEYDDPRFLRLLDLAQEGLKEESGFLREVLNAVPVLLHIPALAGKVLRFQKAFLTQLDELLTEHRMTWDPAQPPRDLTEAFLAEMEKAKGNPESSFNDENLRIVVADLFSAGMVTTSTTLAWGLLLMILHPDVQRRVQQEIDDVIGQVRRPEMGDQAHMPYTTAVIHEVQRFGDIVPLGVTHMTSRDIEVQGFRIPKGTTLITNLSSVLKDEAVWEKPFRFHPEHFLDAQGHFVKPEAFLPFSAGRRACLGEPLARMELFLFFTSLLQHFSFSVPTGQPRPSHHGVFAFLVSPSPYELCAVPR
# How it was run: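 Luminescent read-out of luciferin formed by 5 nM human CYP2D6 demethylating 30 uM Luciferin-ME EGE (Km level) over 60 min at room temperature after NADPH regeneration addition. Data normalized to full inhibition by 1.43 uM quinidine.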
# [12] = qHTS Assay for Identification of Small Molecule Agonists for Hypoxia Response Element Signaling Pathway (AID 914; active means well fitted activation curve with a large enough effect in the signal ratio, with a control signal flat, not every such curve was filed as active; the % refers to the signal ratio; further: % of control where 0% means no effect); details: ME-180 (cervical carcinoma) HRE-bla reporter, beta-lactamase ratio, CoCl2, 17 h; activation: stronger effect = higher value
# How it was run: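 HRE-bla ME-180 cells, overnight plating in Opti-MEM with 0.5% dialyzed FBS; cpd titration + EC50 CoCl2, 17 h, 37 degrees Celsius; CCF4 2.5 h RT; 460/530 nm ratio; AC50.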
# [13] = qHTS Assay for Lipid Storage Modulators (AID 1519); details: Drosophila S3 cells, BODIPY lipid droplet/cell ratio, laser cytometry, cells loaded with oleic acid; for activity change, negative = inhibition: at 57.5 µM (top of the series)
# How it was run: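 Cells seeded at 5,000 per well were treated with compounds over a concentration series and loaded with oleic acid (400 uM, as added). Lipid droplet fluorescence (488 nm excitation, 500-530 nm channel) was read by laser-scanning cytometry and normalized to 20 uM Triacsin C.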
# [14] = Primary qHTS for small molecule stabilizers of the endoplasmic reticulum resident proteome: Secreted ER Calcium Modulated Protein (SERCaMP) assay (AID 1508630; active means well fitted curve in the direction sought with a large enough effect; an effect the other way counts as inactive or inconclusive; further: on the % scale 0 is the no-effect control and ±100 the full control effect); details: SH-SY5Y GLuc-SERCaMP (Gaussia luciferase released on ER calcium loss) secretion, thapsigargin, luminescence; series mostly up to 38.4 µM
# How it was run: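 The SH-SY5Y reporter protocol was run at 3 concentrations up to 38.3 uM (primary) or 11 concentrations (follow-up): 16 h compound, 100 nM thapsigargin for 4 h, then extracellular luciferase luminescence.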
# [15] = target: Glucocorticoid receptor (Homo sapiens) (UniProt P04150); experiment: GR-GFP Redistribution (AID 450;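 active means compounds whose dose series gives a full or clear partial fitted curve of increased nuclear translocation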; further: potency means the concentration at half of the fitted maximal effect); details: U2OS GR-GFP nuclear translocation, laser cytometry, 2 h
# [16] = Confirmation and Secondary Assay for Modulators of Hemoglobin Beta Chain Splicing at IVS2 654 locus (AID 910; active means well fitted curve in the direction sought with a large enough effect; an effect the other way counts as inactive or inconclusive;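 further: HeLa cells stably carrying EGFP split by mutant beta-globin IVS2-654 intron; % of control where 0% means no effect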); details: HeLa EGFP-654 splicing reporter, GFP fluorescence, 48 h; series mostly up to 38.3 µM
# How it was run: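 HeLa cells stably expressing EGFP interrupted by β-globin IVS2-654 intron, seeded overnight in Opti-MEM/2% FCS, then treated 2 days at 37 °C. Restored splicing read as total peak GFP intensity per well by laser scanning cytometry (488 nm excitation, 500–520 nm emission); 500 nM antisense PNA as control.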
# [17] = target: Ubiquitin carboxyl-terminal hydrolase 1 (Homo sapiens) (UniProt O94782); experiment: Inhibitors of USP1/UAF1: Pilot qHTS (AID 504865; active means well fitted curve in the direction sought with a large enough effect; an effect the other way counts as inactive or inconclusive;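 further: rhodamine fluorescence freed from ubiquitin-rhodamine substrate followed over time; top concentration of the series differs between compounds; on the % scale 0 is the no-effect control and ±100 the full control effect; nearly all actives have a fitted effect of over 35% in size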); details: purified USP1/UAF1, Ub-rhodamine cleavage fluorescence; series mostly up to 54.9 µM
# Sequence of Ubiquitin carboxyl-terminal hydrolase 1 (Homo sapiens) (O94782 whole entry, looked up): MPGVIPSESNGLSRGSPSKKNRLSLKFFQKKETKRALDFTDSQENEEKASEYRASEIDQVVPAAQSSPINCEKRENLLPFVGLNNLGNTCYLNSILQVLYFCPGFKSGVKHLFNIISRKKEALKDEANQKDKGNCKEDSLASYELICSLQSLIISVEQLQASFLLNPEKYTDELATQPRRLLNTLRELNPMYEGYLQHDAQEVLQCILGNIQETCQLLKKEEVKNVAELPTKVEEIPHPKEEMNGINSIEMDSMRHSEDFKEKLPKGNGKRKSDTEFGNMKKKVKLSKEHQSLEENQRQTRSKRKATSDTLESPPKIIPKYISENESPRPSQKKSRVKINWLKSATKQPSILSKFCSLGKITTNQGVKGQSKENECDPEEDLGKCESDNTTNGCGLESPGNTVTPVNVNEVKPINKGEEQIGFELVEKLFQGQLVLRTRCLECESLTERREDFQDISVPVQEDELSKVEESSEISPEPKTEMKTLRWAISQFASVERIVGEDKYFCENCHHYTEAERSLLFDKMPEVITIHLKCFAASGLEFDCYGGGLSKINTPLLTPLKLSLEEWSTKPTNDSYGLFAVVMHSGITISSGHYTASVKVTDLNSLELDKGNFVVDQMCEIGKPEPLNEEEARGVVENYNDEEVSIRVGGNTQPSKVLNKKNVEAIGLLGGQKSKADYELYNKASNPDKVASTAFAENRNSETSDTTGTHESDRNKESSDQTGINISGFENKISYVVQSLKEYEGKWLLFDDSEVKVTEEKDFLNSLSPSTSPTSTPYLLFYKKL
# How it was run: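 1nM USP1/UAF1 + cpd, 15 min RT; start w/ Ub-Rho 150nM final; kinetic FL 480/540 nm, 6 reads q60 s. Buffer 50mM HEPES pH 7.8, 0.5mM EDTA, 1mM TCEP, 0.01% Tween-20, 0.1 mg/ml BSA.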
# [18] = measured here: cell count channel max response
# [19] = measured here: lipid channel max response
# Sequence of Lysosomal acid glucosylceramidase (Homo sapiens) (P04062 whole entry, looked up): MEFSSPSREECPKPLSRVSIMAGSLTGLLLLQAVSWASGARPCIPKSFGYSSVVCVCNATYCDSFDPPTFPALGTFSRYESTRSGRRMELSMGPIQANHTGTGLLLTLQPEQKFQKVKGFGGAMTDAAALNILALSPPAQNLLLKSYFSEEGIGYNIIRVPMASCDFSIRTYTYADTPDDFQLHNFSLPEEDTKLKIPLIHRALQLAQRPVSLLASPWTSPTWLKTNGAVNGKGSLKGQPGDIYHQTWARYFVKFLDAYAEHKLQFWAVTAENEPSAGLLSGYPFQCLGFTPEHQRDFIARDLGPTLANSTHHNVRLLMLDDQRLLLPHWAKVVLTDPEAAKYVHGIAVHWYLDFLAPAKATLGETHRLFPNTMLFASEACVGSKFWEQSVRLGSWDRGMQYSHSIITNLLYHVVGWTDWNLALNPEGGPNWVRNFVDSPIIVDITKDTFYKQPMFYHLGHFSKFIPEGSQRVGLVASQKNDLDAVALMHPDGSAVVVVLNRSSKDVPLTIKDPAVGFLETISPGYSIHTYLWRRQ
SMILES,Potency [1],"activity change, negative = inhibition [2]",Potency [3],"activity, negative = inhibition [4]",Potency [5],Potency [6],Potency [7],Potency [8],Potency [9],Potency [10],Potency [11],activation [12],"activity change, negative = inhibition [13]","max response [13, 18]","max response [13, 19]",outcome [14],Potency [15],Potency [16],Potency [17]
O=C(c1ccncc1)N1CCC2(CCCN(Cc3ccncc3)C2)CC1,> 11.4 µM (inactive),-5.21% (inactive),6.31 µM (active),4.83% (inactive),> 46 µM (inactive),inactive,inactive,5.01 µM (active),5.01 µM (active),inactive,6.31 µM (active),2.4% (inactive),2.08% (inactive),1.67%,8.27%,inactive,,,
COCC(=O)N1CCC2(CCCN(Cc3ccccc3)C2)CC1,> 11.4 µM (inactive),-19.3% (inactive),inactive,0.327% (inactive),> 46 µM (inactive),inactive,inactive,,,,,,2.23% (inactive),22.3%,27.9%,inactive,,,
CC(C)CN1CCC2(CC1)CCN(C(=O)c1cc(C(F)(F)F)cc(C(F)(F)F)c1)CC2,> 11.4 µM (inactive),3.4% (inactive),inactive,0.414% (inactive),> 46 µM (inactive),inactive,inactive,,,,,,-2.84% (inactive),-18.2%,-17.3%,inactive,,,
COC(=O)N1CCC2(CCCN(Cc3nccs3)C2)CC1,> 11.4 µM (inactive),-9.45% (inactive),inactive,-5.19% (inactive),> 46 µM (inactive),inactive,inactive,,,,,,5.26% (inactive),2.22%,10.9%,inactive,,,
CN(C)Cc1ccccc1-c1cc(-n2ccnc2)ncn1,> 11.4 µM (inactive),-2.52% (inactive),5.01 µM (active),1.39% (inactive),> 46 µM (inactive),inactive,inactive,,,inactive,,,11.3% (inactive),4.13%,14.2%,inactive,> 46 µM (inactive),inactive,inactive
CC(C)CN1CCC2(CC1)CCN(C(=O)c1cnccn1)CC2,> 11.4 µM (inactive),-3.54% (inactive),inactive,3.68% (inactive),> 46 µM (inactive),inactive,inactive,,,,,,-2.81% (inactive),-8.95%,-8.33%,inactive,,,
CS(=O)(=O)N1CCC2(CCN(c3ccncc3)CC2)CC1,> 11.4 µM (inactive),-13.1% (inactive),12.6 µM (active),0.543% (inactive),> 46 µM (inactive),inactive,inactive,,,,,,3.83% (inactive),7.45%,13.6%,inactive,,,
